Read-out in assay [1]: TIMP metallopeptidase inhibitor 2 (TIMP2), TIMP2 (gene 7077)
The assay can be described thus: BSK_KF3CT_TIMP2: BioMAP Diversity Plus: KF3CT Assay for TIMP metallopeptidase inhibitor 2 (TIMP2) Biomarker Activity (AID 2283071). The conditions noted are these: primary human keratinocytes with fibroblasts; actives raise or lower the signal. In short, it runs like this:
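TIMP-2 measured by ELISA at 24 h in human keratinocyte/fibroblast primary co-cultures exposed to chemicals. Both increases and decreases were fitted against DMSO. Parallel cultures were stained with SRB for total protein as an overt-cytotoxicity check.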

Read-out in assay [2]: Transforming growth factor beta 1 (TGFb1), TGFB1 (gene 7040)
The assay can be described thus: BSK_KF3CT_TGFb1: BioMAP Diversity Plus: KF3CT Assay for Transforming growth factor beta 1 (TGFb1) Biomarker Activity (AID 2283072). The conditions noted are these: primary human keratinocytes with fibroblasts; actives raise or lower the signal. In short, it runs like this: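 ELISA quantifies TGF-b1 at 24 h post-dose in a primary human skin co-culture of keratinocytes and fibroblasts, with gain or loss judged against DMSO. Parallel SRB total-protein staining flags overt cytotoxicity.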

Read-out in assay [3]: C-C motif chemokine 2 (Homo sapiens) (UniProt P13500)
The assay can be described thus: BSK_KF3CT_MCP1: BioMAP Diversity Plus: KF3CT Assay for Monocyte Chemoattractant Protein 1 (MCP1/CCL2) Biomarker Activity (AID 2283073). The conditions noted are these: primary human keratinocytes with fibroblasts; actives raise or lower the signal. In short, it runs like this:
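Human keratinocyte–foreskin fibroblast co-culture; MCP-1 measured by ELISA 24 h after dosing. Bidirectional fit vs DMSO; cytotoxicity tracked by SRB total protein in parallel cultures.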

Read-out in assay [4]: Matrix Metallopeptidase 9 (MMP9), MMP9 (gene 4318)
The experiment in a line: BSK_KF3CT_MMP9: BioMAP Diversity Plus: KF3CT Assay for Matrix Metallopeptidase 9 (MMP9) Biomarker Activity (AID 2283074).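 As to AC50: MMP9 protein level quantified by ELISA in the co-culture.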 The conditions noted are these: primary human keratinocytes with fibroblasts; actives raise or lower the signal. In a few lines: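 Values come from bidirectional fitting relative to DMSO of MMP-9 levels, which were measured by ELISA. Measurements were taken 24 h after chemical dosing of a keratinocyte and foreskin fibroblast co-culture.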

Read-out in assay [5]: urokinase plasminogen activator (uPA), PLAU (gene 5328)
The experiment in a line: BSK_KF3CT_uPA: BioMAP Diversity Plus: KF3CT Assay for urokinase plasminogen activator (uPA) Biomarker Activity (AID 2283075). The settings on record: primary human keratinocytes with fibroblasts; actives raise or lower the signal. In short, it runs like this:
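Values derive from bidirectional fitting against DMSO controls. Keratinocyte/foreskin fibroblast co-cultures received chemical; 24 h later uPA was detected by ELISA, with SRB total-protein staining in parallel wells for overt cytotoxicity.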

Read-out in assay [6]: CD40, CD40 (gene 958)
The experiment in a line: BSK_LPS_CD40: BioMAP Diversity Plus: LPS Assay for CD40 Biomarker Activity (AID 2283076). The conditions noted are these: primary human HUVEC with PBMC; actives raise or lower the signal. In a few lines:
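HUVEC plus PBMC co-culture stimulated with LPS; CD40 quantified by ELISA 24 h after compound dosing. Fitting was bidirectional relative to DMSO. SRB staining of parallel cultures flagged overt cytotoxicity.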

Read-out in assay [7]: E-selectin (Homo sapiens) (UniProt P16581)
The experiment in a line: BSK_LPS_Eselectin: BioMAP Diversity Plus: LPS Assay for Eselectin Biomarker Activity (AID 2283077). The conditions noted are these: primary human HUVEC with PBMC; actives raise or lower the signal. In a few lines:
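Human umbilical vein endothelial cells co-cultured with PBMC under LPS stimulation; cell-surface E-selectin measured by ELISA 24 h after dosing. Change in either direction versus DMSO, with SRB total-protein staining in parallel cultures for cytotoxicity.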

Read-out in assay [8]: Interleukin-8 (IL8), CXCL8 (gene 3576)
The assay can be described thus: BSK_LPS_IL8: BioMAP Diversity Plus: LPS Assay for Interleukin-8 (IL8) Biomarker Activity (AID 2283078). The settings on record: primary human HUVEC with PBMC; actives raise or lower the signal. In a few lines: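 Human umbilical vein endothelial cells co-cultured with PBMC, LPS-stimulated, exposed to compound for 24 h. IL-8 quantified by ELISA; fitted in both directions against DMSO, with SRB total-protein staining of parallel cultures for cytotoxicity.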

The nature of assay [9]: BSK_LPS_SRB: Viability Assessment in the BioMAP Diversity Plus: LPS Assay (AID 2283079).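 Also: total protein by sulforhodamine B absorbance as a cytotoxicity measure; measured one day after compound addition; fitted in both directions against DMSO so loss or gain of signal counts.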 The settings on record: primary human HUVEC with PBMC. In short, it runs like this: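 Co-culture of human umbilical vein endothelial cells and PBMC, read 24 h after dosing. Total protein by 0.1% SRB staining after 10% TCA fixation, absorbance at 560 nm; bidirectional fit against DMSO.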

Read-out in assay [10]: Interleukin-1 alpha (IL1a), IL1A (gene 3552)
The experiment in a line: BSK_LPS_IL1a: BioMAP Diversity Plus: LPS Assay for Interleukin-1 alpha (IL1a) Biomarker Activity (AID 2283080). The conditions noted are these: primary human HUVEC with PBMC; actives raise or lower the signal. In a few lines:
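Human umbilical vein endothelial cells co-cultured with PBMC and stimulated with LPS; IL-1a measured by ELISA 24 h after dosing. Bidirectional fitting against DMSO; cytotoxicity checked by SRB staining in parallel cultures.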

Read-out in assay [11]: Monocyte Chemoattractant Protein-1 (MCP1), CCL2 (gene 6347)
The assay can be described thus: BSK_LPS_MCP1: BioMAP Diversity Plus: LPS Assay for Monocyte Chemoattractant Protein-1 (MCP1) Biomarker Activity (AID 2283081). The settings on record: primary human HUVEC with PBMC; actives raise or lower the signal. In short, it runs like this:
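Human umbilical vein endothelial cells co-cultured with PBMC, LPS-stimulated; secreted MCP-1 measured by ELISA 24 h after compound addition. Bidirectional curve fitting against DMSO baseline; SRB total-protein staining in parallel cultures for cytotoxicity.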

Assay [12] in a line: BSK_LPS_PGE2: BioMAP Diversity Plus: LPS Assay for Prostaglandin E2 (PGE2) Biomarker Activity (AID 2283082). The settings on record: primary human HUVEC with PBMC; actives raise or lower the signal. In a few lines: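 PGE2 release measured by ELISA in an LPS-activated co-culture of human umbilical vein endothelial cells and peripheral blood mononuclear cells, read at 24 h post-dosing. DMSO served as baseline for bidirectional curve fitting.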

Read-out in assay [13]: Macrophage colony-stimulating factor (MCSF), CSF1 (gene 1435)
The assay can be described thus: BSK_LPS_MCSF: BioMAP Diversity Plus: LPS Assay for Macrophage colony-stimulating factor (MCSF) Biomarker Activity (AID 2283083). The settings on record: primary human HUVEC with PBMC; actives raise or lower the signal. In short, it runs like this: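 HUVEC–PBMC co-culture, M-CSF measured by ELISA 24 h after chemical dosing. Fitted in both directions relative to DMSO as negative control; overt cytotoxicity assessed by SRB total-protein staining in parallel cultures.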

Read-out in assay [14]: Tissue Factor, F3 (gene 2152)
The assay can be described thus: BSK_LPS_TissueFactor: BioMAP Diversity Plus: LPS Assay for Tissue Factor Biomarker Activity (AID 2283084). The settings on record: primary human HUVEC with PBMC; actives raise or lower the signal. In a few lines:
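Human umbilical vein endothelial cells co-cultured with PBMC were dosed with compound. Cell-surface CD142 was measured by ELISA 24 h later. Activity was fitted bidirectionally against DMSO, with SRB total-protein staining in parallel cultures for cytotoxicity.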

Read-out in assay [15]: Tumor necrosis factor (Homo sapiens) (UniProt P01375)
The assay can be described thus: BSK_LPS_TNFa: BioMAP Diversity Plus: LPS Assay for Tumour Necrosis Factor alpha (TNFa) Biomarker Activity (AID 2283085).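 As to AC50: TNFa protein level quantified by ELISA in the co-culture.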 The settings on record: primary human HUVEC with PBMC; actives raise or lower the signal. In short, it runs like this: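 TNFa was quantified by ELISA in LPS-activated co-cultures of human endothelial cells and PBMC, 24 h post-dosing. Both increases and decreases versus DMSO were fitted.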

Read-out in assay [16]: Vascular cell adhesion molecule 1 (VCAM1), VCAM1 (gene 7412)
The assay can be described thus: BSK_LPS_VCAM1: BioMAP Diversity Plus: LPS Assay for Vascular cell adhesion molecule 1 (VCAM1) Biomarker Activity (AID 2283086). The conditions noted are these: primary human HUVEC with PBMC; actives raise or lower the signal. In short, it runs like this:
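VCAM-1 quantified by ELISA in an LPS-activated co-culture of human endothelial cells and peripheral blood mononuclear cells, read 24 h post-treatment. Fitted in both directions versus DMSO; parallel SRB staining flags overt cytotoxicity.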

Read-out in assay [17]: CD38, CD38 (gene 952)
The assay can be described thus: BSK_SAg_CD38: BioMAP Diversity Plus: SAg Assay for CD38 Biomarker Activity (AID 2283087). The conditions noted are these: primary human HUVEC with PBMC; actives raise or lower the signal. In a few lines:
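CD38 quantified by ELISA (fluorescence) in a superantigen-activated endothelial cell–PBMC co-culture at 24 h post-dose. Activity fitted in both directions relative to DMSO; parallel SRB and Alamar Blue cytotoxicity read-outs.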

Read-out in assay [18]: CD40, CD40 (gene 958)
The experiment in a line: BSK_SAg_CD40: BioMAP Diversity Plus: SAg Assay for CD40 Biomarker Activity (AID 2283088). The settings on record: primary human HUVEC with PBMC; actives raise or lower the signal. In a few lines: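 HUVEC plus PBMC co-culture, superantigen-activated, with CD40 read by ELISA 24 h after dosing. Curves fitted in both directions against DMSO. Overt cytotoxicity checked by parallel SRB total-protein staining.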

Read-out in assay [19]: CD69, CD69 (gene 969)
The assay can be described thus: BSK_SAg_CD69: BioMAP Diversity Plus: SAg Assay for CD69 Biomarker Activity (AID 2283089). The conditions noted are these: primary human HUVEC with PBMC; actives raise or lower the signal. In short, it runs like this:
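Endothelial/PBMC co-culture; chemical added; 24 h incubation; CD69 ELISA with fluorescence detection; bidirectional fit vs DMSO.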

Read-out in assay [20]: Monocyte Chemoattractant Protein-1 (MCP1), CCL2 (gene 6347)
The assay can be described thus: BSK_SAg_MCP1: BioMAP Diversity Plus: SAg Assay for Monocyte Chemoattractant Protein-1 (MCP1) Biomarker Activity (AID 2283090). The settings on record: primary human HUVEC with PBMC; actives raise or lower the signal. In a few lines:
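Values derive from bidirectional fitting of ELISA-measured MCP1 against DMSO controls. Readings were taken 24 h after dosing human vascular endothelial cells co-cultured with peripheral blood mononuclear cells under superantigen stimulation.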

Usually AC50 stands for the midpoint of the concentration-response curve, whichever way the signal moves.

Calls of active or inactive are those of the source. The calls were made as follows: active = hit-call score of the fitted dose curve at least 0.9, where 1 is the maximum; inactive = score below 0.9.

Sequence of E-selectin (Homo sapiens) (P16581 whole entry, looked up): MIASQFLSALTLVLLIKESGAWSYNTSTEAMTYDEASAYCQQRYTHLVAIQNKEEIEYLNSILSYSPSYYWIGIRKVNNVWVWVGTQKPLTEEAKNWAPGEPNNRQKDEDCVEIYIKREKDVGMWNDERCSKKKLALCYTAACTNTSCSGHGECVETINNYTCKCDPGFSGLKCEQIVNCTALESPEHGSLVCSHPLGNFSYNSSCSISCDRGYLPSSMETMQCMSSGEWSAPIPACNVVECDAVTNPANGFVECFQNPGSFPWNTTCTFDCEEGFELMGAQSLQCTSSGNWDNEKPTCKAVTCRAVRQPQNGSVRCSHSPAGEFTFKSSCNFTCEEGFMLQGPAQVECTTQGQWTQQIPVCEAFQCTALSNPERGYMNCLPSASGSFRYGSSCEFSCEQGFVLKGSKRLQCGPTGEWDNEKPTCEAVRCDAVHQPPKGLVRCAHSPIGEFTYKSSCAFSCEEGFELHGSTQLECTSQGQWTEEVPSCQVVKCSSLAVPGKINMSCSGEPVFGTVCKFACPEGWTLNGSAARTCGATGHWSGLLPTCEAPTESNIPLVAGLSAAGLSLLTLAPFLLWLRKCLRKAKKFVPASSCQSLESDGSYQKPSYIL
Sequence of Tumor necrosis factor (Homo sapiens) (P01375 whole entry, looked up): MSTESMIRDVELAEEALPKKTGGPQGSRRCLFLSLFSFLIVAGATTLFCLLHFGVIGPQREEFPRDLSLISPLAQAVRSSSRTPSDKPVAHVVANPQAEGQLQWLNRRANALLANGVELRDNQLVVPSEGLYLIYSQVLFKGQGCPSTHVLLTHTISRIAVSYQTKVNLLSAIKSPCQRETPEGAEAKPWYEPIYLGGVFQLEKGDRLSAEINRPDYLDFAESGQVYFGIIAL

For the molecule `CCOc1nc(NC)nc(NC(=O)NS(=O)(=O)c2ccccc2C(=O)OC)n1`, the result in assay [1], in assay [2], in [3], in assay [6], in [7] and in assay [8] was inactive. Moreover, the outcome in assay [9], in assay [10], in assay [11], in [12], in assay [13] and in [14] was inactive. Besides, the outcome in [15], in assay [16], in assay [17], in assay [18], in [19] and in assay [20] was inactive. Also, the AC50 in [4] is 30.4 µM (active); in [5], 37 µM (active).

Take `CCS(=O)(=O)c1cccnc1S(=O)(=O)NC(=O)Nc1nc(OC)cc(OC)n1`: the outcome in assay [2], in assay [4], in assay [5], in [6], in assay [9] and in [10] was inactive. Moreover, the result in [11], in assay [13], in assay [14], in assay [16], in assay [17] and in assay [18] was inactive. The outcome in assay [19] and in assay [20] was inactive. The AC50 in [3] is 0.202 µM (active); in assay [7], 7.35 µM (active); in [8] it was 5.47 µM (active); in assay [12], 2.31 µM (active); in [15], 1.75 µM (active).

In the case of `CNC(=O)CSP(=S)(OC)OC`, the result in assay [2], in [3], in assay [4], in assay [5], in [6] and in [7] was inactive. Further, the outcome in assay [8], in assay [9], in assay [10], in assay [11], in assay [12] and in assay [13] was inactive. In addition, the outcome in assay [14], in assay [15], in assay [16], in assay [17], in assay [18] and in [19] was inactive. Further, the outcome in assay [20] was inactive.
